Structures are written as SMILES.

These results are taken from ChEMBL document CHEMBL3433997, “St. Jude Leishmania screening dataset” (2016).

Holding throughout (type): functional
Assay [1] has as its target Solute carrier family 2, facilitated glucose transporter member 1 (Homo sapiens) (UniProt P11166). Kind of assay: ST_JUDE_LEISH: Cytotoxicity at 2uM final concentration against transgenic Leishmania Mexicana promastigotes LmGLUT1 that are glucose transport deficient and complemented with the human glucose transporter GLUT1. Activity is measured by DNA content using SYBR green in vitro.

The target of assay [2] is Hexose transporter 1 (Plasmodium falciparum) (UniProt O97467). Kind of assay: ST_JUDE_LEISH: Cytotoxicity at 2uM final concentration against transgenic Leishmania Mexicana promastigotes LmPfHT that are glucose transport deficient and complemented with the Plasmodium falciparum hexose transporter. Activity is measured by DNA content using SYBR green in vitro.
The target of assay [3] is Glucose transporter (Leishmania mexicana) (UniProt O61059). Kind of assay: ST_JUDE_LEISH: Cytotoxicity at 2uM final concentration against transgenic Leishmania Mexicana promastigotes LmGT2 that are glucose transport deficient and complemented with the L. Mexicana glucose transporter 2. Activity is measured by DNA content using SYBR green in vitro.

Sequence of Solute carrier family 2, facilitated glucose transporter member 1 (Homo sapiens) (P11166 whole entry): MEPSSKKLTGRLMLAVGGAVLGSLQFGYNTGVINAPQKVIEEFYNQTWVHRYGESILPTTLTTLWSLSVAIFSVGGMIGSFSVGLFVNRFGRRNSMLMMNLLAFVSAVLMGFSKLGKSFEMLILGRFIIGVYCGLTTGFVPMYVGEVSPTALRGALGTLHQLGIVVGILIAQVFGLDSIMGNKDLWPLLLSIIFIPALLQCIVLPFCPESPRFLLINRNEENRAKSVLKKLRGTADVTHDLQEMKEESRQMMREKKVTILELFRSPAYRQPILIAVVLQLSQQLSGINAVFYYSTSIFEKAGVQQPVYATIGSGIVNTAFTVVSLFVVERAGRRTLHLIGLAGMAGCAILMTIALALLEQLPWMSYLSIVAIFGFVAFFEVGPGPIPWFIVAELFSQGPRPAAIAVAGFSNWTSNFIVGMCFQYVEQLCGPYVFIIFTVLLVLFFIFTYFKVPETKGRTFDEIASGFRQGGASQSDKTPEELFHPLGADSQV

For the molecule `CCNc1cc(C(=O)N[C@@H](Cc2ccco2)[C@H](O)CNC2CCCCC2)cc(N2CCCCS2(=O)=O)c1`, the inhibition in assay [1] was determined as 1.99%; in assay [2], 2.4%; in assay [3], 2.15%.

For `COCCn1c(C)nc2ccccc2c1=O`, the inhibition in assay [1] is 1.04%; in assay [2] it was 1.69%; in assay [3], -0.79%.

As to `Cc1ccc(NC(=O)c2cc(S(=O)(=O)NC(C)(C)C)ccc2C)nc1`, the inhibition in assay [1] was 0.04%; in assay [2], 0.34%; in assay [3], 2.32%.

Take `CC(C)N1CCC(N(Cc2ccc(-c3ccc(Cl)cc3)cc2)C(=O)Cn2c(CCc3cccc(F)c3F)nc(=O)c3ccccc32)CC1`: the results for the inhibition in assay [1], in assay [2] and in assay [3] were 6.02%, 5.38% and 3.03%, respectively.

On to `CCN1CCCC1CNC(=O)c1cc2c(-c3ccc(Cl)cc3)nn(C)c2s1` (stereo not drawn), for which the results for the inhibition in assay [1], in assay [2] and in assay [3] were 2.89%, 5.39% and 2.6%, respectively.

Regarding `Nc1ncc(-c2ccccc2)cc1-c1cccc2ncccc12`, the inhibition in assay [1] was 7.53%; in assay [2], 9.12%; in assay [3] it was 6.36%.

Consider `COc1ccc2ncc(Cl)c(CCN3CC[C@@H](CNCc4cc5c(cn4)OCS5)C3)c2n1`, for which the results for the inhibition in assay [1], in assay [2] and in assay [3] were 6.89%, 7.89% and 12.2%, respectively.

In the case of `CN(C)CCCN1CCN(C(=O)c2cccc(-c3noc(C(F)(F)F)n3)c2)CC1`, the inhibition in assay [1] amounted to 2.61%; in assay [2] it was 3.52%; in assay [3], 3.7%.

As for `O=C(Nc1cc(=O)[nH]c2nc(-c3ccccc3)nn12)C1CCCCC1`, the inhibition was 2.3% in assay [1], 2.44% in assay [2] and 3.26% in assay [3].

As to `O=C(NCc1cccc2ccccc12)C(c1cc2ccccc2o1)N1CCN(C(c2ccccc2)c2ccccc2)CC1` (stereo not drawn), the figures for the inhibition in assay [1], in assay [2] and in assay [3] were 3.87%, 1.42% and -2.97%, respectively.

Turning to `COc1ccc(CCN(C)CCc2ccc(NC(=O)c3cccc4c(=O)c5ccccc5sc34)cc2)cc1`, the inhibition in assay [1] was 2.21%; in assay [2], -0.35%; in assay [3], 0.2%.

In the case of `COc1nc2c(CCN3CC[C@H](NCc4ccc5c(c4)NC(=O)CO5)[C@H](O)C3)c(Cl)cnc2cc1F`, the inhibition in assay [1] stood at 6.64%; in assay [2], 7.74%; in assay [3], 4.24%.

In the case of `N#Cc1ccc(S(=O)(=O)N2C(c3cccc([N+](=O)[O-])c3)C(C(=O)c3ccccc3)N(C3CCCCC3)C2c2cccc([N+](=O)[O-])c2)cc1` (stereo not drawn), the inhibition came to 7.88% in assay [1], 7.58% in assay [2] and 7.58% in assay [3].

`COc1cc(-c2nnc(SCC(=O)Nc3cc(C)on3)n2C)cc(OC)c1O`: the inhibition in assay [1] worked out at 7.83%; in assay [2] it was 7.61%; in assay [3], 7.59%.

Turning to `CCN1CCN(CCCNc2c3ccccc3nc3ccccc23)CC1`, the values for the inhibition in assay [1], in assay [2] and in assay [3] were 65.5%, 55.3% and 39.1%, respectively.

Regarding `O=C(Nc1cccc(OC2CCN(Cc3ccccc3)CC2)c1)Nc1cccc([N+](=O)[O-])c1`, the inhibition in assay [1] is 3.41%; in assay [2], 2.74%; in assay [3] it was 2.57%.

On to `N=C(N)NCCCN(Cc1ccccc1)c1ccccc1`, for which the inhibition in assay [1] was found to be 3.87%; in assay [2], 2.61%; in assay [3] it was 1.89%.

For the molecule `N#Cc1ccc(-n2cc(C(=O)Nc3ccc4c(c3)CCN(C3CCC3)CC4)c(C(F)(F)F)n2)cc1`, the inhibition in assay [1] was 7.01%; in assay [2] it was 6.79%; in assay [3], 4.42%.

In the case of `Cc1ccc(NC(=O)c2ccc3ncccc3c2)cc1OC1CCN(Cc2ccc(F)cc2)CC1`, the values for the inhibition in assay [1], in assay [2] and in assay [3] were 6.67%, 3.46% and 5.46%, respectively.

With `O=C(/C=C/c1ccc(Cl)c(Cl)c1)NCCCCCCN1CCN(C(=O)Nc2ccc(Cl)c(C(F)(F)F)c2)CC1`, the inhibition in assay [1] was 4.18%; in assay [2], 4.06%; in assay [3], -1.95%.

`Cc1cccc(-c2nc3[nH]c(=O)cc(NC(=O)C(C)C)n3n2)c1`: the inhibition in assay [1] was -2.8%; in assay [2] it was -2.49%; in assay [3], -1.3%.

As for `C=CCC(CC=C)N1C(=O)C(c2ccccc2)(c2ccccc2)N=C1N`, the inhibition is 0.75% in assay [1], -0.83% in assay [2] and 0.62% in assay [3].

Take `COc1ccc(C=NN=c2cc(C)[nH]c3ccccc23)c2ccccc12`: the figures for the inhibition in assay [1], in assay [2] and in assay [3] were 8.8%, 6.92% and 2.26%, respectively.

Take `CCOc1cc(CC)ccc1C1CCN(CCCCNC(=O)c2ccc(NC(=O)c3ccc(C#N)cc3)cc2)CC1`: the figures for the inhibition in assay [1], in assay [2] and in assay [3] were 2.45%, 0.91% and 2.06%, respectively.

In the case of `Nc1c2c(nc3cc(NC(=O)c4ccc([N+](=O)[O-])cc4)ccc13)CCCC2`, the inhibition was determined as 5.2% in assay [1], 9.51% in assay [2] and 4.23% in assay [3].

On to `CN(C)CCN(C)Cc1cccc(-c2ccc3c(Nc4cc(O)c(Cl)cc4F)ccnc3c2)c1`, for which the inhibition is 1.45% in assay [1], -0.99% in assay [2] and -2.95% in assay [3].

Regarding `Cc1ccc(NS(=O)(=O)c2ccc(-c3ccccc3)cc2)c(Cn2cnc(N3CCCNCC3)cc2=O)c1`, the inhibition in assay [1] was 4.14%; in assay [2], 3.45%; in assay [3], -3.65%.

Consider `CN1CCN(c2ccnc3ccc(NC(=O)Nc4ccccc4Br)cc23)CC1`, for which the inhibition in assay [1] is -3.53%; in assay [2] it was -0.8%; in assay [3] it was 0.11%.

Take `N=C(N)NN=Cc1cc2ccccc2c2ccccc12`: the inhibition in assay [1] turned out to be 8.49%; in assay [2], 9.7%; in assay [3], 4.16%.

In the case of `COc1cccc(NC(=O)Nc2ccc(Nc3nc(C)cc(N4CCCC4)n3)cc2)c1`, the inhibition was found to be 1.91% in assay [1], 1.07% in assay [2] and 1.4% in assay [3].

For the molecule `CC1CN(Cc2ccc(-c3ccc(-c4nc5cc(F)ccc5[nH]4)s3)cc2)CC(C)O1` (stereo not drawn), the inhibition came to 5.96% in assay [1], 4.68% in assay [2] and 3.99% in assay [3].

Take `CN(C)C(=S)N/N=C1/C(=O)Nc2ccccc21`: the inhibition in assay [1] worked out at 3.54%; in assay [2] it was 1.92%; in assay [3] it was 1.43%.

With `FC(F)(F)c1ccc(COc2cc(Cl)ccc2Cn2ccnc2)cc1`, the values for the inhibition in assay [1], in assay [2] and in assay [3] were 14%, 9.99% and 7.28%, respectively.

Take `O=C(NCCCN1CCCCC1)c1ccc(Nc2nccc(Nc3ccc(Oc4ccccc4)cc3)n2)cc1`: the inhibition in assay [1] worked out at 10.4%; in assay [2], 8.47%; in assay [3], 7.37%.

In the case of `CCN(CC1CCN(CC2(O)CCOCC2)CC1)c1cc(C)nc(Nc2ccc(Cl)cc2)n1`, the figures for the inhibition in assay [1], in assay [2] and in assay [3] were -1.01%, 0.27% and -0.02%, respectively.

Turning to `COc1ccc2c(=NN=C(C)c3ccccn3)cc(C)[nH]c2c1`, the values for the inhibition in assay [1], in assay [2] and in assay [3] were 5.68%, 9.51% and 4.08%, respectively.
